From the supplement of paper PMC8007513
Where a name gives a salt, the structure may show the parent alone. ± gives the standard error. In all, about 1,300 compounds went through this assay and about 75 (6%) showed an effect of 50% or more. Only a selection was taken, and strong results are over-represented in it overall.

System: Trichoderma virens ATCC 9645
Experiment: growth yield (OD600) relative to untreated control; higher = less growth inhibition
Conditions: compound concentration: 100 uM
In short: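 For each 96-well plate, 100 μl aliquots were prepared with Trichoderma virens ATCC 9645 spores suspended at 15,000 spores ml^−1 in potato dextrose broth. The spores had been harvested from potato dextrose agar plates after 7 days. Library compounds were present at 100 μM final, some wells also receiving a biocide at 200 ng ml^−1, and plates were grown at 30 °C with OD600 read on a BioTek EL800 at 40 h and 72 h. Reported growth, relative to the control lacking both agents, is the mean of duplicate screens.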

SMILES	growth yield (40 h)	growth yield (72 h)
CCN(CC)C(C)C(=O)c1ccccc1 (stereo not given) [Amfepramone hydrochloride]	102 ± 3%	99 ± 3.1%
COc1cccc(C2(O)CCCCC2CN(C)C)c1 (stereo not given) [Tramadol hydrochloride]	101 ± 1.3%	99.8 ± 2.1%
Oc1cc(Cl)ccc1Oc1ccc(Cl)cc1Cl [Triclosan]	6.99 ± 4.1%	3.25 ± 0.1%
CCNCC(O)c1cccc(O)c1 (stereo not given) [Etilefrine hydrochloride]	105 ± 3%	103.1 ± 0.94%
NCC(CC(=O)O)c1ccc(Cl)cc1 (racemic) [Baclofen (R,S)]	105 ± 4.1%	105 ± 4.7%
C[C@@H]1C[C@@H]([C@H](O)CC2CC(=O)NC(=O)C2)C(=O)[C@@H](C)C1 [Cycloheximide]	46.7 ± 7.3%	75.5 ± 5.5%
CCCCCC[C@H]1C(=O)O[C@H](C)[C@H](NC(=O)c2cccc(NC=O)c2O)C(=O)O[C@@H](C)[C@@H]1OC(=O)CC(C)C [Antimycin A]	27.5 ± 1.1%	49.6 ± 2.6%
C#CCN(C)[C@H](C)Cc1ccccc1 [Selegiline hydrochloride]	102 ± 1.4%	104 ± 5%
C=CCC1(CC(C)C)C(=O)NC(=O)NC1=O [Butalbital]	98.2%	96.5%
C[C@]12C/C(=C/O)C(=O)C[C@@H]1CC[C@@H]1[C@@H]2CC[C@@]2(C)[C@H]1CC[C@]2(C)O [Oxymetholone]	96.9 ± 9.2%	91.5 ± 4.8%
CC1OC(OC2/C=C/C=C/C=C/C=C/CC/C=C/C=C/[C@H](C)[C@@H](O)[C@@H](C)[C@H](C)OC(=O)CC(O)CC(O)CC(O)CCC(O)C(O)C[C@]3(O)CC(O)C(C(=O)O)C(C2)O3)C(O)C(N)C1O (stereo not given in full) [Nystatine]	97.4 ± 5.6%	107.3 ± 0.94%
CC[C@H](C)[C@H]1O[C@]2(C=C[C@@H]1C)C[C@@H]1C[C@@H](C/C=C(\C)[C@@H](O[C@H]3C[C@H](OC)[C@@H](O[C@H]4C[C@H](OC)[C@@H](O)[C@H](C)O4)[C@H](C)O3)[C@@H](C)/C=C/C=C3\CO[C@@H]4[C@H](O)C(C)=C[C@@H](C(=O)O1)[C@]34O)O2.CO[C@H]1C[C@H](O[C@H]2[C@H](C)O[C@@H](O[C@@H]3/C(C)=C/C[C@@H]4C[C@@H](C[C@]5(C=C[C@H](C)[C@@H](C(C)C)O5)O4)OC(=O)[C@@H]4C=C(C)[C@@H](O)[C@H]5OC/C(=C\C=C\[C@@H]3C)[C@]54O)C[C@@H]2OC)O[C@@H](C)[C@@H]1O [Avermectin B1]	107 ± 5.6%	105 ± 2.3%
CC(=O)OCC1=C(C(=O)O)N2C(=O)[C@@H](N)[C@H]2SC1 [Cephalosporanic acid, 7-amino]	105 ± 5.7%	107 ± 6.2%
O=C(CCCN1CCC(n2c(=O)[nH]c3ccccc32)CC1)c1ccc(F)cc1 [Benperidol]	102 ± 5.2%	99.9 ± 7.2%
CNCC(O)c1ccc(O)cc1 (racemic) [(+,-)-Synephrine]	105 ± 4.3%	100 ± 2.3%
CCCC(C)C1(CC)C(=O)NC(=O)NC1=O (stereo not given) [Pentobarbital]	101.3 ± 0.95%	102 ± 1.7%
NC(=O)OCCCc1ccccc1 [Phenprobamate]	104 ± 6.3%	101 ± 4.6%
CN[C@@H]1[C@@H](O)[C@@H](O[C@@H]2[C@@H](O)[C@H](O[C@H]3O[C@H](CN)CC[C@H]3N)[C@@H](N)C[C@H]2N)OC[C@]1(C)O.CN[C@@H]1[C@@H](O)[C@@H](O[C@@H]2[C@@H](O)[C@H](O[C@H]3O[C@H]([C@@H](C)N)CC[C@H]3N)[C@@H](N)C[C@H]2N)OC[C@]1(C)O.CN[C@@H]1[C@@H](O)[C@@H](O[C@@H]2[C@@H](O)[C@H](O[C@H]3O[C@H]([C@@H](C)NC)CC[C@H]3N)[C@@H](N)C[C@H]2N)OC[C@]1(C)O [Gentamicine sulfate]	101%	97.3%
CCC(=O)O[C@@](Cc1ccccc1)(c1ccccc1)[C@@H](C)CN(C)C [Levopropoxyphene napsylate]	106 ± 2.9%	103 ± 3.4%
O=C([O-])c1ccccc1-c1c2cc(Br)c(=O)cc-2oc2[c]([Hg+])c([O-])c(Br)cc12.[Na+].[Na+].[OH-] [Merbromin]	2.54 ± 0.95%	2.2 ± 0.94%
